Assay outcomes: PubChem BioAssay, several laboratories
CF NFkB inh – blocks PAF-induced NF-kB reporter in cystic fibrosis cells; inhibition, % at 5 µM; hit rate 0.86% among 360,000; AID 588850; KKLEB NF-kB-GFP reporter, GFP fluorescence overnight;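 active = at least 50% inhibition at 5 µM, scaled per plate between neutral and stimulator controls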;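 note: PAF is a Pseudomonas aeruginosa culture filtrate used as stimulus; plate controls were PAF-stimulated DMSO wells for no effect and unstimulated DMSO wells for full effect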
TWEAK-Fn14 inh – TWEAK-Fn14 signaling inhibition | TWEAK-stimulated Fn14 reporter cells, luciferase luminescence, 8 h | hit rate 2% among 360,000 | inhibition, % at 10 µM; in the data active = inhibition above about 50%
KKLEB cytotox – counter-screen for CF NF-kB inhibitors: cytotoxicity | KKLEB CF airway cells viability, ATPlite luminescence, overnight; stronger effect = lower value; cells stimulated with P. aeruginosa culture filtrate | activity change (cytotoxicity), % at 5 µM | hit rate 0.36% among 360,000 | AID 602141;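 active = corrected activity change at or below -50% at 5 µM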
iPSC survival up – increases survival of single human iPS cells | hiPSC single-cell survival, ATPlite luminescence; 100% = ROCK inhibitor wells, 0% = DMSO | survival enhancement, % at 20 µM | hit rate 0.044% among 360,000 | AID 602274; in the data active = survival enhancement above about 18%;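 note: cells exposed to compounds for 16 hours before the ATP read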
LGR2 antag – inhibitors of bursicon-induced Drosophila LGR2 receptor cAMP signaling; inhibition, % at 9.99 µM; hit rate 0.35% among 380,000; HEK293 LGR2, CRE-luciferase, bursicon-stimulated, 4 h;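 active = drop in luminescence signal, shown as inhibition above about 50% in the replicate tests, limit read from the data, passing the limit was not always enough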;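 note: agonist challenge used bursicon conditioned medium at about half maximal strength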
HIF-2a block – blocks HIF-2a reporter activity; inhibition, % at 18.8 µM; hit rate 0.72% among 360,000; 786-0 RCC cells HIF-2a reporter, luciferase luminescence, overnight; AID 624352;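 active = inhibition of the luminescence signal of 40% or more relative to plate controls, in a single-dose primary screen at 18.75 µM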
CF NFkB conf – CF NF-kB inhibition confirmation, single concentration. shares compounds with CF NFkB inh. inhibition, % at 5 µM. hit rate 64% among 1,300. KKLEB CF airway cells, PAF-induced NF-kB-GFP fluorescence, overnight; in the data active = inhibition above about 40%;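 note: stimulus PAF is a Pseudomonas aeruginosa filtrate and not platelet activating factor; plate controls were DMSO wells with stimulus for no effect and unstimulated DMSO wells for full effect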
Mdm2 MdmX conf – confirmation of inhibitors of human Mdm2/MdmX interaction, set 2; shares compounds with HIF-2a block; SaOS-2 split-luciferase Mdm2/MdmX complementation, luminescence; inhibition, % at 8 µM; hit rate 99% among 740;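 active = mean inhibition of the luminescence signal across two replicates at or above 26 percent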
Target sequence (O15151 whole entry, looked up): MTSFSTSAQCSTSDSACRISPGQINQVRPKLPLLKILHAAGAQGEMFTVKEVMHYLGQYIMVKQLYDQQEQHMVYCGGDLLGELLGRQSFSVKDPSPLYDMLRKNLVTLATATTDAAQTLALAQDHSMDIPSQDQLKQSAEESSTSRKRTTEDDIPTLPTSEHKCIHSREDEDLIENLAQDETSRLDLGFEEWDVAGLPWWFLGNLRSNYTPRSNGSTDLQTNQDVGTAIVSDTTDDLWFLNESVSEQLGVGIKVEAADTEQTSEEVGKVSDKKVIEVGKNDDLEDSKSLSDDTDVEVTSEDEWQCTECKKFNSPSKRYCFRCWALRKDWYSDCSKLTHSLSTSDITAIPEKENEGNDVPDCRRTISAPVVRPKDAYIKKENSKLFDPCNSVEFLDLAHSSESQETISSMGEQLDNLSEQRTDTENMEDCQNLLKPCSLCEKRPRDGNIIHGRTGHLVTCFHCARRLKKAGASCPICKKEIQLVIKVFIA
Target sequence (Q00987 whole entry, looked up): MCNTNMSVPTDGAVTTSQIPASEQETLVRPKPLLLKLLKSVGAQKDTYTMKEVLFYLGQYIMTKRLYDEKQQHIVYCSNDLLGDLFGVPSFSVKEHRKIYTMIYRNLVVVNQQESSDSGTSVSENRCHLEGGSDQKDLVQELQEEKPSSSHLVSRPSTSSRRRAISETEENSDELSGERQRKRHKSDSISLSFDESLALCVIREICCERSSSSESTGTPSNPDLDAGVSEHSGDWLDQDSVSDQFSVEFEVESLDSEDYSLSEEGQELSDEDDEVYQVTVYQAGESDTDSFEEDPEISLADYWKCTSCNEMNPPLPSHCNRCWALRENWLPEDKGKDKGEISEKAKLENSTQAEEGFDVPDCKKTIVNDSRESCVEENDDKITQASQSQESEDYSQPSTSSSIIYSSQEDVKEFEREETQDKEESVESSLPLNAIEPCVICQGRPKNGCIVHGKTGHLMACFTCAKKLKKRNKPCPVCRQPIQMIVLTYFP
HIF-2a inh conf – confirmation of HIF-2a inhibitors | shares compounds with HIF-2a block | 786-0 RCC cells, HIF-2a luciferase reporter luminescence, overnight | inhibition, % at 18.8 µM | hit rate 56% among 1,800 | AID 651580;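 active = mean inhibition across four replicates of at least 40 percent at the single tested concentration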
HIF-1a cs – HIF-1a inhibition counter-screen for HIF-2a hits; shares compounds with HIF-2a block; hit rate 72% among 1,800; MiaPaCa-2 HIF-1a luciferase reporter, desferoxamine, overnight; AID 651589; inhibition, % at 18.8 µM;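 active = mean inhibition of the reporter signal across four replicates at the single tested dose of 50% or more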
The depositor's hits bear a star. An excerpt weighted towards active compounds, which were near 2.3% of everything screened.

`N#CC(C#N)=C1C=CC=CN1/C(=C\c1ccco1)C(=O)c1ccccc1` gave CF NFkB inh 95.9*, TWEAK-Fn14 inh 75.5*, KKLEB cytotox -34.9, iPSC survival up -2.7, LGR2 antag 100.2*, HIF-2a block 91.1*, CF NFkB conf 68.4*, HIF-2a inh conf 97.7* and HIF-1a cs 104.8*.
Screening O=C(CN1CCOCC1)N[C@H]1CC[C@H](CCNC(=O)C2CCC2)O[C@H]1CO returned LGR2 antag -5.8.
For Cc1cccc(CS(=O)(=O)c2ncc(Cl)c(C(=O)NCc3ccccc3)n2)c1 the results were CF NFkB inh 86.4*, TWEAK-Fn14 inh 97.4*, KKLEB cytotox -26.1, iPSC survival up -0.4, LGR2 antag -16.8, HIF-2a block 69.1*, CF NFkB conf 81.6*, HIF-2a inh conf 69.1* and HIF-1a cs 62.2*.
For O=[N+]([O-])c1ccc(-c2cnc(SCc3ccccc3Cl)[nH]2)cc1 the results were CF NFkB inh -12.3, TWEAK-Fn14 inh -34.0, KKLEB cytotox -0.3, iPSC survival up 0.9 and HIF-2a block -240.1.
Screening CN1CCN(S(=O)(=O)c2ccc(Sc3nnnn3-c3ccccc3)c([N+](=O)[O-])c2)CC1 returned CF NFkB inh 87.8*, TWEAK-Fn14 inh 100.1*, KKLEB cytotox -30.5, iPSC survival up -2.8, HIF-2a block 66.8*, CF NFkB conf 64.2*, Mdm2 MdmX conf 101.7*, HIF-2a inh conf 39.5 and HIF-1a cs 99.7*.
For COc1cccc(/C=N/n2c(C3CCCCC3)n[nH]c2=S)c1 the results were CF NFkB inh 60.4*, TWEAK-Fn14 inh 52.2*, KKLEB cytotox -12.0, iPSC survival up 0.1, LGR2 antag 1.1, HIF-2a block 7.2 and CF NFkB conf 76.8*.
For O=S1(=O)C=C(SCCN2CCCCC2)c2ccccc21 the results were CF NFkB inh 6.5, TWEAK-Fn14 inh -22.1, KKLEB cytotox -9.1, iPSC survival up -1.3 and HIF-2a block -36.3.
Cc1cc(C(=O)Cn2ncc(Cl)c(Cl)c2=O)c(C)n1CC(F)(F)F was read as CF NFkB inh 76.9*, TWEAK-Fn14 inh 95.5*, KKLEB cytotox -21.5, iPSC survival up 7.9, HIF-2a block 94.3*, CF NFkB conf -23.0, HIF-2a inh conf -15.2 and HIF-1a cs 103.3*.
`C=C1C(=O)C2=CC1CCC(=O)C1(C)CCC(OC(C)=O)C(C)(C)C1CC2O` (stereo not drawn) gave CF NFkB inh 82.6*, TWEAK-Fn14 inh 100.7*, KKLEB cytotox 9.2, iPSC survival up -3.6, LGR2 antag 102.5*, HIF-2a block 85.9*, CF NFkB conf 83.5*, HIF-2a inh conf 95.5* and HIF-1a cs 104.9*.
`CN1C(=O)c2cc(NC(=O)c3cccs3)ccc2OC[C@@H]2O[C@@H](CC(=O)NCC3CC3)CC[C@@H]21` gave LGR2 antag 10.4.
`CCn1c(O)c(N=Nc2ccc3ccccc3n2)c2ccccc21` gave CF NFkB inh -21.6, TWEAK-Fn14 inh 0.4, KKLEB cytotox 8.4, iPSC survival up -0.4, LGR2 antag -63.9 and HIF-2a block -327.1.
For COc1ccc2c3c(n(C)c2c1)[C@@H](CO)N(C(=O)c1cccnc1)CC31CN(S(C)(=O)=O)C1 the results were LGR2 antag 2.9.
`Nc1nc(N)nc(-c2cc(O)ccc2O)n1` gave CF NFkB inh 54.0*, TWEAK-Fn14 inh 32.0, KKLEB cytotox 3.8, iPSC survival up 0.1, LGR2 antag 35.3, HIF-2a block -6.0, CF NFkB conf 72.0* and Mdm2 MdmX conf 101.5*.
For N#Cc1c(Oc2ccc3ccccc3c2)sc(C(=O)c2ccccc2)c1N the results were CF NFkB inh 50.6*, TWEAK-Fn14 inh 40.0, KKLEB cytotox -14.9, iPSC survival up -2.1, HIF-2a block 42.5*, CF NFkB conf -102.5, HIF-2a inh conf 17.4 and HIF-1a cs -81.7.
`C[C@@H]1CN([C@H](C)CO)C(=O)c2cc(NS(=O)(=O)c3ccc(Cl)cc3)ccc2O[C@@H](C)CCCCO[C@@H]1CN(C)Cc1ccc(C(=O)O)cc1` gave LGR2 antag -6.8.
For COc1ccc(S(=O)(=O)N2CCC(C(=O)NC3CC3)CC2)cc1 the results were CF NFkB inh -10.9, TWEAK-Fn14 inh -17.6, KKLEB cytotox -5.2, iPSC survival up 0.8, LGR2 antag -24.0 and HIF-2a block -1.0.
For Cc1cc(Sc2nnc(N)s2)c2ccccc2n1 the results were CF NFkB inh 89.1*, TWEAK-Fn14 inh 89.7*, KKLEB cytotox -27.3, iPSC survival up -0.6, LGR2 antag 57.6*, HIF-2a block 40.9*, CF NFkB conf -7.2, HIF-2a inh conf 31.6 and HIF-1a cs 0.9.
O=C(O)c1cccc(N/N=C/c2sc(N3CCOCC3)nc2-c2ccccc2)c1 was read as CF NFkB inh -16.4, TWEAK-Fn14 inh -76.5, KKLEB cytotox 5.2, iPSC survival up -1.8, LGR2 antag -115.4 and HIF-2a block -135.0.
O=C(Cc1ccccn1)NCC[C@@H]1CC[C@H](NS(=O)(=O)c2ccc(F)cc2)[C@@H](CO)O1 was read as LGR2 antag -0.7.
`CCNC(=O)C[C@@H]1CC[C@H](NC(=O)C2CCOCC2)[C@@H](CO)O1` gave LGR2 antag 0.6.
`COc1ccc(-c2cn(CC[C@@H]3CC[C@H](NS(=O)(=O)c4ccccc4C)[C@H](CO)O3)nn2)cc1` gave LGR2 antag -0.9.
`CCOC(=O)c1nc(S(C)(=O)=O)ncc1Cl` gave CF NFkB inh 68.8*, TWEAK-Fn14 inh 13.5, KKLEB cytotox -4.4, iPSC survival up -2.1, LGR2 antag 0.9, HIF-2a block 46.1*, CF NFkB conf -14.2, HIF-2a inh conf -3.2 and HIF-1a cs 6.1.
